According to PubChem BioAssay (EPA / NIEHS):
Records with an inconclusive call do not appear. Active and inactive are the calls of the source. Rule for the calls, unless noted: active = hit-call score of the fitted dose curve at least 0.9, where 1 is the maximum; inconclusive = response in the unintended direction; inactive = score below 0.9.

Columns and labels:
[1] = STM_H9_OrnithineISnorm_perc: Stemina devTOX quickPredict H9 human embryonic stem cell (hESC)-based Assay for Ornithine (ORN) Metabolite Biomarker, Normalized (AID 2283712; active = hit-call score of the fitted dose curve at least 0.9, where 1 is the maximum; inactive = score below 0.9;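 note: ornithine released into spent medium during last day measured by mass spectrometry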)
In short: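 Ornithine in spent medium from the last 24 h of a 72 h exposure, deproteinised and quantified by UPLC-HRMS against an isotope-labelled internal standard, expressed relative to 0.1% DMSO. Pluripotent H9 cells; compound refreshed every 24 h.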

[2] = STM_H9_CystineISnorm_perc: Stemina devTOX quickPredict H9 human embryonic stem cell (hESC)-based Assay for Cystine (CYSS) Metabolite Biomarker, Normalized (AID 2283713; active = hit-call score of the fitted dose curve at least 0.9, where 1 is the maximum; inactive = score below 0.9)
In short: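 Cystine in spent media from the last 24 h of a 72 h H9 hESC exposure (daily re-dosing), measured by UPLC-HRMS. Values normalized to isotopic internal standard, then to 0.1% DMSO; viability via CellTiter-Fluor.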

[3] = CEETOX_H295R_MTT_cell_viability: Viability Assessment in the CeeTox HT-H295R MTT Assay (AID 2283718; active = hit-call score of the fitted dose curve at least 0.9, where 1 is the maximum; inactive = score below 0.9;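 for AC50: curve fitted both ways so AC50 may mark viability loss or gain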)
In short: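 Human H295R adrenal cells, prestimulated 48 h with 10 uM forskolin, were exposed 48 h to chemicals in 0.1% DMSO. Viability was measured in the same wells by MTT (0.5 mg/ml, 4 h, 37 C), absorbance 570/650 nm, as percent of controls.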

[4] = Tanguay_ZF_120hpf_ActivityScore_legacy: (Legacy) Oregon State University Tanguay Lab 120 Hour Post-fertilization zebrafish Assay Score for Activity (AID 2283742);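 for AC50: dechorionated Tropical 5D wild-type zebrafish embryos held singly per well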
In short: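 Dechorionated 5D embryos, one per well, static exposure 6–120 hpf, 28C, sealed and dark; final DMSO 0.64% (vol/vol). Brightfield binary scoring of mortality plus 18 endpoints; gain-of-signal fit versus DMSO baseline.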

[5] = biological target: Luciferin 4-monooxygenase (Photinus pyralis) (UniProt P08659); experiment: CCTE_Simmons_QuantiLum_inhib_2: CCTE's Firefly Luciferase Inhibition Assay, Simmons Lab (AID 2283767)
Chain of Luciferin 4-monooxygenase (Photinus pyralis) (P08659 whole entry, looked up): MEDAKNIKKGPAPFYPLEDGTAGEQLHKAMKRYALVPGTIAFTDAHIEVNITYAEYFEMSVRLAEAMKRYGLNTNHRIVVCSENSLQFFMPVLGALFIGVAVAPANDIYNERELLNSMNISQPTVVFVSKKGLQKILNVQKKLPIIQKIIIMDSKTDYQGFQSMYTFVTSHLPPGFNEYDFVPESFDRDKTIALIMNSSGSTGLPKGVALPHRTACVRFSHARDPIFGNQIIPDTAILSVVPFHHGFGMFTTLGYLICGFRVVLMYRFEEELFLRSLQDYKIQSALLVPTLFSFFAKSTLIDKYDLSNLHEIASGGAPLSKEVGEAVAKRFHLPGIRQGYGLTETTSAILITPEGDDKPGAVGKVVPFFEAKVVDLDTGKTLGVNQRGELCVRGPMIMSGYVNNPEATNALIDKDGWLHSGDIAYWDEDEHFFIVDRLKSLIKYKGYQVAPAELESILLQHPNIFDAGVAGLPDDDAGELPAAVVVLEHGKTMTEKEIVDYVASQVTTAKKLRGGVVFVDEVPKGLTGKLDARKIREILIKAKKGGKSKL
In short: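 Eight test concentrations, 5 nM up to 87.5 uM final, preincubated 30min at 37C in the dark with purified luciferase (0.5% DMSO final). Detection reagent (150uM D-luciferin, 147uM dATP, 75uM CoA, pH 7.8) injected per well before kinetic luminescence read; three replicates.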

[6] = read-out: Glyceraldehyde-3-phosphate dehydrogenase (Homo sapiens) (UniProt P04406); experiment: CLD_GAPDH_48hr: CellzDirect (CLD) Gene Expression Assay for Baseline Control (Glyceraldehyde 3-phosphate dehydrogenase) at 48 hours (AID 2283706);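 note: active means higher GAPDH mRNA than DMSO vehicle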
In short: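 GAPDH baseline-control readout: qNPA chemiluminescent mRNA quantitation in human liver primary cells 48 h after daily dosing on two consecutive days, vehicle 0.2% DMSO; gain of signal fitted against DMSO, cytotoxicity flagged by phase-contrast morphology.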

[7] = read-out: organic anion transporter (SLCO1B1), SLCO1B1 (gene 10599); experiment: CLD_SLCO1B1_48hr: CellzDirect (CLD) Gene Expression Assay for organic anion transporter (SLCO1B1) at 48 hours (AID 2283707)
In short: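 SLCO1B1 transcript quantified by qNPA with chemiluminescent readout after 48 h of once-daily chemical exposure. Cultured human primary hepatocytes came from two donors, with 0.2% DMSO vehicle; positive-direction fitting against DMSO, cytotoxicity flagged by morphology.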

[8] = read-out: alkyl and aryl transferase (GSTA2), GSTA2 (gene 2939); experiment: CLD_GSTA2_48hr: CellzDirect (CLD) Gene Expression Assay for alkyl and aryl transferase (GSTA2) at 48 hours (AID 2283708);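 note: active means mRNA induction above DMSO vehicle baseline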
In short: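 GSTA2 mRNA quantified by qNPA chemiluminescence in human primary hepatocyte lysates after 48 h of daily fresh chemical dosing. Increases fitted against 0.2% DMSO vehicle baseline; cytotoxicity from morphology annotated yes/no.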

[9] = read-out: glucuronosyltransferase (UGT1A1), UGT1A1 (gene 54658); experiment: CLD_UGT1A1_48hr: CellzDirect (CLD) Gene Expression Assay for glucuronosyltransferase (UGT1A1) at 48 hours (AID 2283709);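 note: actives increase expression relative to DMSO so potency refers to induction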
In short: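 Quantitative nuclease protection assay (chemiluminescent) for UGT1A1 mRNA at 48 h in human hepatocyte cultures from two donors, redosed daily with fresh solutions. Induction fitted relative to 0.2% DMSO; phase-contrast morphology annotated cytotoxicity.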

[10] = read-out: sulfotransferase (SULT2A), SULT2A1 (gene 6822); experiment: CLD_SULT2A_48hr: CellzDirect (CLD) Gene Expression Assay for sulfotransferase (SULT2A) at 48 hours (AID 2283710);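 note: hits raise SULT2A1 transcript above the 0.2% DMSO vehicle baseline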
In short: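 SULT2A1 transcript measured by qNPA chemiluminescence in human primary hepatocyte cultures after 48 h, with fresh dosing solutions on two consecutive days; gain-of-signal fitting against 0.2% DMSO vehicle; cytotoxicity annotated from phase-contrast morphology.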

[11] = ArunA_CellTiter_hNC: Viability Assessment in the ArunA Biomedical's Oris Neural Crest (hNC) Cell Migration Assay (AID 2283752)
In short: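 After a 72 h chemical exposure, viability of hNC cells is read with CellTiter Aqueous One and fitted as signal loss relative to DMSO. Cells were seeded at 60,000/well on Matrigel and cultured 16 h at 37 C beforehand.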

[12] = ArunA_CellTiter_hNP: Viability Assessment in the ArunA Biomedical's Oris Neural Crest (hNC) Cell Migration Assay (AID 2283753)
In short: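 Viability read with CellTiter 96 Aqueous One after 72 h chemical exposure of human hNP1 neuroprogenitors, which were plated on Matrigel in LIF/bFGF medium 16 h beforehand. Endpoint fitted in positive direction relative to DMSO.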

[13] = ArunA_Migration_hNP: ArunA Biomedical's Oris Neuroprogenitor (hNP) Cell Migration Assay (AID 2283754)
In short: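 Readout is calcein-AM fluorescence (ex494/em517) of cells migrating into the detection zone, relative to DMSO. hNP1 cells (H9-derived) grown on Matrigel behind stoppers 16 h, then stoppers pulled and chemical applied 72 h; cytochalasin D as control.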

[14] = ArunA_Migration_hNC: ArunA Biomedical's Oris Neural Crest (hNC) Cell Migration Assay (AID 2283755)
In short: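 Calcein-AM fluorescence (ex494 nm/em 517 nm) in the stopper-defined detection zone quantifies migration of hNC cells after 72 h chemical exposure; 60,000 cells/well plated on Matrigel with LIF and bFGF, 16 h pre-incubation. DMSO baseline.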

[15] = test system: chicken Androgen Receptor (AR), gene 422165; experiment: ATG_chAR_XSP1: Attagene TRANS-FACTORIAL Multi-Species (XSP1) HepG2 Assay for chicken Androgen Receptor (AR) (AID 2283768)
In short: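 Reporter mRNA read by RT-PCR with fluorescent labelling and capillary electrophoresis 24 h after chemical dosing of transiently transfected HepG2 cells. Chicken AR-Gal4 chimera, partially stimulated with 3 nM 6-alpha-fluorotestosterone; activity fitted upward relative to DMSO.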

[16] = test system: zebrafish Androgen Receptor (AR), gene 100005148; experiment: ATG_zfAR_XSP1: Attagene TRANS-FACTORIAL Multi-Species (XSP1) HepG2 Assay for zebrafish Androgen Receptor (AR) (AID 2283771)
In short: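 Gain-of-signal versus DMSO was measured as reporter transcripts quantified by RT-PCR, fluorescent labelling and capillary electrophoresis after 24 h chemical exposure. The cells were HepG2 expressing a chimeric zebrafish AR-GAL4, co-stimulated with 3 nM 6-alpha-fluorotestosterone.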

[17] = read-out: xenobiotic metabolism (CYP1A1), CYP1A1 (gene 1543); experiment: CLD_CYP1A1_48hr: CellzDirect (CLD) Gene Expression Assay for xenobiotic metabolism (CYP1A1) at 48 hours (AID 2283705)
In short: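 CYP1A1 transcript measured by quantitative nuclease protection (chemiluminescent) 48 h after two daily treatments of human hepatocyte cultures, versus 0.2% DMSO. Morphology-based cytotoxicity flags accompany data; two donor preparations used.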

[18] = read-out: HMG-CoA synthase (HMGCS2), HMGCS2 (gene 3158); experiment: CLD_HMGCS2_48hr: CellzDirect (CLD) Gene Expression Assay for HMG-CoA synthase (HMGCS2) at 48 hours (AID 2283711)
In short: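 mRNA induction read by qNPA chemiluminescence, 48 h after dosing. Cultured primary human liver cells (two donor preparations) received fresh compound daily over two days against 0.2% DMSO vehicle; morphology-based cytotoxicity noted alongside.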

Measured: AC50

Chain of Glyceraldehyde-3-phosphate dehydrogenase (Homo sapiens) (P04406 whole entry, looked up): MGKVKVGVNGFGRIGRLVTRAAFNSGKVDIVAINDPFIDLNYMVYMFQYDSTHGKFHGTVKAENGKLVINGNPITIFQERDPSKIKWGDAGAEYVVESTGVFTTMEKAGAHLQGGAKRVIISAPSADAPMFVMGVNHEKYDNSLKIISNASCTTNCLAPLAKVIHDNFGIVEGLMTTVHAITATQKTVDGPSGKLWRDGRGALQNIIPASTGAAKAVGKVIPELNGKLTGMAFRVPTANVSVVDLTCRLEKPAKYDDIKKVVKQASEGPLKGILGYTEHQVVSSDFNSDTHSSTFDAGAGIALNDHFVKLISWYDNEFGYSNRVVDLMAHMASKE

CCCCCCCCOC(=O)c1ccccc1C(=O)OCCCCCCCC
inactive: [1] | [2] | [3] | [4] | [5]

COS(=O)(=O)OC
inactive: [1] | [2] | [4] | [5]

c1cc2ccc3cccc4ccc(c1)c2c34
inactive: [3] | [4]

CCSC(=O)N(CC)C1CCCCC1
inactive: [6] | [7] | [9] | [10] | [1] | [3] | [4]
active: [8] 7.96 µM | [2] 32.1 µM

Nc1ccc(-c2ccc(N)cc2)cc1
inactive: [3] | [4]

Oc1ccc(C(c2ccc(O)cc2)(C(F)(F)F)C(F)(F)F)cc1
inactive: [1] | [2] | [5] | [15] | [16]
active: [4] 45 µM | [11] 9.41 µM | [12] 12.2 µM | [13] 24.6 µM | [14] 9.68 µM

CCC(C)c1cc([N+](=O)[O-])cc([N+](=O)[O-])c1O (centres undefined)
active: [4] 0.346 µM
inactive: [1] | [2]

Cc1cc(O)ccc1Cl
inactive: [1] | [2] | [3] | [4]

CCNc1nc(NC(C)C)nc(SC)n1
active: [17] 9.24 µM | [8] 8.73 µM | [2] 34.3 µM | [4] 76.9 µM
inactive: [6] | [9] | [10] | [1] | [3]

N#Cc1ccc(N(CC(N)=O)CC(F)(F)F)cc1C(F)(F)F
inactive: [3] | [4]

C=CC(=O)NCNC(=O)C=C
inactive: [4]
active: [1] 65.6 µM | [2] 81.3 µM

CN(C)c1nc(=O)n(C2CCCCC2)c(=O)n1C
inactive: [6] | [9] | [10] | [18] | [4]

CCC(=O)O[C@H]1CC[C@H]2[C@@H]3CCC4=CC(=O)CC[C@]4(C)[C@H]3CC[C@]12C
active: [1] 29.5 µM | [2] 20.6 µM | [3] 82 µM
inactive: [4] | [5]

Nn1cnnc1
active: [1] 0.037 µM
inactive: [2] | [4]

ClC1=C(Cl)[C@]2(Cl)[C@@H]3[C@@H]4C[C@@H]([C@H]5O[C@@H]45)[C@@H]3[C@@]1(Cl)C2(Cl)Cl
inactive: [1] | [2] | [4]
